PMC7862700, “An all-to-all approach to the identification of sequence-specific readers for epigenetic DNA modifications on cytosine”

Legend:
Assay in all cases: DAPPL (digital affinity profiling via proximity ligation, sequencing); 10 mM Tris-HCl pH 7.5, 50 mM NaCl, 1 mM DTT, 4% glycerol, room temperature, 30 min; GST-TFs on glutathione beads, 16-mer random dsDNA library, 0.1% formaldehyde crosslink after washing; high values mean tight binding
[1] = target: T1, FEV (Homo sapiens, UniProt Q99581 1-238); conditions: protein: recombinant; tags: N-terminal GST; dsDNA, one strand shown
T1 sequence: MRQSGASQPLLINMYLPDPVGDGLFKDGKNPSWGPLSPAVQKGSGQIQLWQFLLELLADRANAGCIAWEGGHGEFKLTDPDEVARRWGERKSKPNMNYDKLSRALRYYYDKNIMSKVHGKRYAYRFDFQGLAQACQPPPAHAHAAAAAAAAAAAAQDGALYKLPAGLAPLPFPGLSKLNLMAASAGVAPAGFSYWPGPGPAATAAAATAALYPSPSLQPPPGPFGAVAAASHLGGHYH
In short: (§1)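 Human transcription factors carrying a GST fusion were produced in yeast, bound to glutathione beads, tagged with DNA barcodes and pooled together with a tag-only sample. Each pool was held with 200 nmole of a random double-stranded 16-mer DNA library in Tris/NaCl/DTT/glycerol buffer for 30 min at room temperature, then washed, crosslinked in 0.1% formaldehyde, proximity-ligated with BsaI/T4 ligase (1 h, 37 °C), PCR-amplified and sequenced on an Illumina NextSeq500. Binding signal is the read frequency of each hexamer for a given factor divided by its frequency in the tag-only sample.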

[2] = target: ETV5 (Homo sapiens, UniProt P41161 1-510); conditions: protein: recombinant; tags: N-terminal GST; dsDNA, one strand shown
Chain of ETV5 (P41161 whole entry): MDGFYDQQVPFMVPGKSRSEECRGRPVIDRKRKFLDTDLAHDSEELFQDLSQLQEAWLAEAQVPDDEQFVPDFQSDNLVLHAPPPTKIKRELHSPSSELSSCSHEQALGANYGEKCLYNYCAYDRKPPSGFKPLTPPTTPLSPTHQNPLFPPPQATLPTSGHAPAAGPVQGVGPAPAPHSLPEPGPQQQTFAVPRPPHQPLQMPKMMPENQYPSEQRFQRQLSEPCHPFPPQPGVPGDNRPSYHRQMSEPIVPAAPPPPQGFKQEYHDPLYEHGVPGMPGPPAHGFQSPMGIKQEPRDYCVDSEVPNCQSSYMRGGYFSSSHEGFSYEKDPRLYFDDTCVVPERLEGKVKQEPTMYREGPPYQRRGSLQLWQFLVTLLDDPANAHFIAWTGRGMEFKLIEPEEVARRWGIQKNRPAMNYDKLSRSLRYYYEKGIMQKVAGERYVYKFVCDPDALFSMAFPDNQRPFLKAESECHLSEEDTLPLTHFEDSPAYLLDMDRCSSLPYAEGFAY
In short: as §1

[3] = target: HSF1 (Homo sapiens, UniProt Q00613 1-529); conditions: protein: recombinant; tags: N-terminal GST; chain copies: 3; dsDNA, one strand shown
Chain of HSF1 (Q00613 whole entry): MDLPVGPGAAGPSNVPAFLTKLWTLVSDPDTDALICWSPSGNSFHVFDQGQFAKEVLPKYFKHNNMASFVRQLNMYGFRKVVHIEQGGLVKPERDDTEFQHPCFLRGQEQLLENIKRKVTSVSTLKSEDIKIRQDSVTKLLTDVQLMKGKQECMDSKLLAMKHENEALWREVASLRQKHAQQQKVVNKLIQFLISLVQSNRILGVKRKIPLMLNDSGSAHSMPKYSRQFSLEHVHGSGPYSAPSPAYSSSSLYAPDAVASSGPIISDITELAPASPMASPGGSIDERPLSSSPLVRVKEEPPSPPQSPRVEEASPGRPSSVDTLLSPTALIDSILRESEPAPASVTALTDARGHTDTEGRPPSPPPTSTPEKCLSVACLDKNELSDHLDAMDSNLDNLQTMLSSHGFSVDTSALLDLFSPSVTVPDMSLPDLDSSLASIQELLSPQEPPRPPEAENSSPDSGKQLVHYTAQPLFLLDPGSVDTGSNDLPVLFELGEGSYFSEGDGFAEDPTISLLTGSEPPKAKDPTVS
In short: as §1

[4] = target: T2, SPIC (Homo sapiens, UniProt Q8N5J4 1-248); conditions: protein: recombinant; tags: N-terminal GST; dsDNA, one strand shown
T2 sequence: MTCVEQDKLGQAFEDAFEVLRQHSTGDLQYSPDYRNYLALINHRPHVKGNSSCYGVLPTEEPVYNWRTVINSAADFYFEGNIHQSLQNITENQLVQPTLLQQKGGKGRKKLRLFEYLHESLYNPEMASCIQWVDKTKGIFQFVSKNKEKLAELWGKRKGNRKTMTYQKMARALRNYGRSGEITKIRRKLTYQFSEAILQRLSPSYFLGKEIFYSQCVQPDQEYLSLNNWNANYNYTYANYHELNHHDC
In short: as §1

[5] = target: ELF4 (Homo sapiens, UniProt Q99607 1-663); conditions: protein: recombinant; tags: N-terminal GST; dsDNA, one strand shown
Chain of ELF4 (Q99607 whole entry): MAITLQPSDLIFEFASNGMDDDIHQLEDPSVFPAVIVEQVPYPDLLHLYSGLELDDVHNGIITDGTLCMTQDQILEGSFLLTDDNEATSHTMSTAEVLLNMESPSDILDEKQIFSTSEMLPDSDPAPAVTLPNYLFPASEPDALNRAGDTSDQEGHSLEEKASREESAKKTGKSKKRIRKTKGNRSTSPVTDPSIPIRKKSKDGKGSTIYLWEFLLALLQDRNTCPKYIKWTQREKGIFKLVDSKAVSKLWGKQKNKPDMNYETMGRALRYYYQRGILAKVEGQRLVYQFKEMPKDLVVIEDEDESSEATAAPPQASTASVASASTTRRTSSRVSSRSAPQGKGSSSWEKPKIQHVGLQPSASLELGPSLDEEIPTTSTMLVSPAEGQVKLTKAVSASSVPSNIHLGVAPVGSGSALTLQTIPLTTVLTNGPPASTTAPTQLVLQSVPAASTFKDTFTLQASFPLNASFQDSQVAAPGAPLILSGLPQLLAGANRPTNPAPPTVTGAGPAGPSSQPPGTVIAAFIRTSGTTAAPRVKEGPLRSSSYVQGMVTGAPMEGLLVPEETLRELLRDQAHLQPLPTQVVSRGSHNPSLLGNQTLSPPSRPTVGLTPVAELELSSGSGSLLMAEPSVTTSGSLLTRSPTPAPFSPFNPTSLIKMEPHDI
In short: as §1

[6] = target: T3, ELK4 (Homo sapiens, UniProt P28324-2 1-405); conditions: protein: recombinant; tags: N-terminal GST; dsDNA, one strand shown
T3 sequence: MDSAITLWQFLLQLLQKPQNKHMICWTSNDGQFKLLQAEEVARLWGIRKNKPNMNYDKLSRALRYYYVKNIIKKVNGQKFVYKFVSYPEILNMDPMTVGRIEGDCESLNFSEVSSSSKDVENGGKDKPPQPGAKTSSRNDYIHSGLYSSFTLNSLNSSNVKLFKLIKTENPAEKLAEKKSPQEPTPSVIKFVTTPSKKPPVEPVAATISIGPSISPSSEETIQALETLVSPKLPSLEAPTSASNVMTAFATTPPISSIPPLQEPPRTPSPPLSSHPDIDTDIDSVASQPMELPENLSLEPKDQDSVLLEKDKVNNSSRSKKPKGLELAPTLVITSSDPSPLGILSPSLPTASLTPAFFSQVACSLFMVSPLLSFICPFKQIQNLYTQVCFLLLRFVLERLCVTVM
In short: as §1

[7] = target: T4, ETV2 (Homo sapiens, UniProt O00321 1-342); conditions: protein: recombinant; tags: N-terminal GST; dsDNA, one strand shown
T4 sequence: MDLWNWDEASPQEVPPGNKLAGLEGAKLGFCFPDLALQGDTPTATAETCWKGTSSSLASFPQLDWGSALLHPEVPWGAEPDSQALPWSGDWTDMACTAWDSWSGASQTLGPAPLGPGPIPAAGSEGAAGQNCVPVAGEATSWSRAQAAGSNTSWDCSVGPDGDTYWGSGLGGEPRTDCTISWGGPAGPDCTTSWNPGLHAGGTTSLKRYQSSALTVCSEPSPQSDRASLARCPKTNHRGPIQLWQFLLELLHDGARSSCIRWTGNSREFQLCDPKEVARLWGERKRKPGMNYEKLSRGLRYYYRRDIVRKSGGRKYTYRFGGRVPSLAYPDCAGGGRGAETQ
In short: as §1

[8] = target: T5, ELF3 (Homo sapiens, UniProt P78545 1-371); conditions: protein: recombinant; tags: N-terminal GST; dsDNA, one strand shown
T5 sequence: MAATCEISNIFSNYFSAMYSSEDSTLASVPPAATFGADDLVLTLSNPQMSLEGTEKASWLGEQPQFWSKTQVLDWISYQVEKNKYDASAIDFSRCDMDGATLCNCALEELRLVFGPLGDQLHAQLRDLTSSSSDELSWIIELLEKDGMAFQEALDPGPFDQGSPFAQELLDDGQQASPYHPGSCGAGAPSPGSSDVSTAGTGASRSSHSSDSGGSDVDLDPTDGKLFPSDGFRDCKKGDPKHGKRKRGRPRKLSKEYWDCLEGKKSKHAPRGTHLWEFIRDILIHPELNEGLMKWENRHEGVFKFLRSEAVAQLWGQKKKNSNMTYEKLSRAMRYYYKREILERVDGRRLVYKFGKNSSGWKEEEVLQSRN
In short: as §1

[9] = target: CRX (Homo sapiens, UniProt O43186 1-299); conditions: protein: recombinant; tags: N-terminal GST; dsDNA, one strand shown
Chain of CRX (O43186 whole entry): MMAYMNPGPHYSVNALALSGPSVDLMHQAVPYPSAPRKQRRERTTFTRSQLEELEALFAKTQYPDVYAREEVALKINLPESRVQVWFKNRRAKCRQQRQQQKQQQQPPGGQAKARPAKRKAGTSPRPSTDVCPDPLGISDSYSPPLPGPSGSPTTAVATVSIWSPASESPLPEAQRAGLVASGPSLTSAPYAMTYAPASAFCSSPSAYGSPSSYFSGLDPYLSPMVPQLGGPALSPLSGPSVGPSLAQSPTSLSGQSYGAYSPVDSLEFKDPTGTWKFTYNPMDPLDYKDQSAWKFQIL
In short: as §1

[10] = target: ETV1 (Homo sapiens, UniProt P50549 1-477); conditions: protein: recombinant; tags: N-terminal GST; dsDNA, one strand shown
Chain of ETV1 (P50549 whole entry): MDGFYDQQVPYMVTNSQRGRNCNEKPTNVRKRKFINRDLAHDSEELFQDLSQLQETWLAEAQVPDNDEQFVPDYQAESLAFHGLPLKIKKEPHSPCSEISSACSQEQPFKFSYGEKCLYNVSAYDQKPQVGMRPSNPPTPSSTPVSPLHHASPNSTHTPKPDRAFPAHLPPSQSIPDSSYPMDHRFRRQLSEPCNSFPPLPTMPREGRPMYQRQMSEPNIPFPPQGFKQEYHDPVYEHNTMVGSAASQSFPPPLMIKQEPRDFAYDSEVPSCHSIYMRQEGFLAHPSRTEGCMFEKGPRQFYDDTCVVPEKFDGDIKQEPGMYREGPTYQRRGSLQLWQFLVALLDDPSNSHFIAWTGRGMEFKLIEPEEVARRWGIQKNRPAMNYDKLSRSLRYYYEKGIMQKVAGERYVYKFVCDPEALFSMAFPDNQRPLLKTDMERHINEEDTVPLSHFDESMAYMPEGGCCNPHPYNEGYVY
In short: as §1

[11] = target: T6, ERF (Homo sapiens, UniProt P50548 1-548); conditions: protein: recombinant; tags: N-terminal GST; dsDNA, one strand shown
T6 sequence: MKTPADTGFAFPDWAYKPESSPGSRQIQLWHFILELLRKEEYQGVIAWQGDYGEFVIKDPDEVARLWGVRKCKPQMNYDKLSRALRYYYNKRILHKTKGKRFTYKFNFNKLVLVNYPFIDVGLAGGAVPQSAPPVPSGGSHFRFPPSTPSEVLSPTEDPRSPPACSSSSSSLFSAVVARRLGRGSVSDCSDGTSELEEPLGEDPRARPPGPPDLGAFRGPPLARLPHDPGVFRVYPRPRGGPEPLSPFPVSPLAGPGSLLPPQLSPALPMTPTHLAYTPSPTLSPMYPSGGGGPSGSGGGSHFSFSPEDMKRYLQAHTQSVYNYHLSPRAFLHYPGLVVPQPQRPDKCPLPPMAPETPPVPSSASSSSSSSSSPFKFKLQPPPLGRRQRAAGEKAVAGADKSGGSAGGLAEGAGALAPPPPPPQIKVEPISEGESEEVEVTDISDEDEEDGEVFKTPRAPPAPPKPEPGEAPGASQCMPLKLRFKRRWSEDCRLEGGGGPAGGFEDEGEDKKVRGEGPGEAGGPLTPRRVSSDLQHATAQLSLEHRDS
In short: as §1

[12] = target: T7, ETV3L (Homo sapiens, UniProt Q6ZN32 1-361); conditions: protein: recombinant; tags: N-terminal GST; dsDNA, one strand shown
T7 sequence: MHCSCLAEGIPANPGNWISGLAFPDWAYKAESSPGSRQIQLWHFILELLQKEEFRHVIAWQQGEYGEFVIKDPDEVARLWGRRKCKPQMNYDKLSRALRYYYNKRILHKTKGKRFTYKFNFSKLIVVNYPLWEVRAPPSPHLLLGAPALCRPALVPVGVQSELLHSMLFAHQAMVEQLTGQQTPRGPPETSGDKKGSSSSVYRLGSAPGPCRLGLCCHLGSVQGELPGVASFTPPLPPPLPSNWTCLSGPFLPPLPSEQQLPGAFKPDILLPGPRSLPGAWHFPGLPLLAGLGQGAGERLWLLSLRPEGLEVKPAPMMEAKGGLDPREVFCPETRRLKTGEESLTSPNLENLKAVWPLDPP
In short: as §1

[13] = target: T8, ETS2 (Homo sapiens, UniProt P15036 1-469); conditions: protein: recombinant; tags: N-terminal GST; dsDNA, one strand shown
T8 sequence: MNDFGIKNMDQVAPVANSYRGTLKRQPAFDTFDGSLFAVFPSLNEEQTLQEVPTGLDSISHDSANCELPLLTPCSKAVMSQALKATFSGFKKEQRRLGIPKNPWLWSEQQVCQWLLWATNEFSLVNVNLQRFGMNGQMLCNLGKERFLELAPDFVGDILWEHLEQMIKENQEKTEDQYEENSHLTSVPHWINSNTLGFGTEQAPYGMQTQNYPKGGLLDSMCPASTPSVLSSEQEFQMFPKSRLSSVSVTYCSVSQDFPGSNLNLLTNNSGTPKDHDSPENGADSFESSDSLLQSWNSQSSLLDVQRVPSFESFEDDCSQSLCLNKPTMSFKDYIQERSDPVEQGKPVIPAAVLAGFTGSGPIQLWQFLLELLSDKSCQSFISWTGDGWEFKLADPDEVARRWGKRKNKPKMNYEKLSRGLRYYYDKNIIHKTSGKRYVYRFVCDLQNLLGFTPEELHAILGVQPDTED
In short: as §1

[14] = target: T9, SPDEF (Homo sapiens, UniProt O95238 1-335); conditions: protein: recombinant; tags: N-terminal GST; dsDNA, one strand shown
T9 sequence: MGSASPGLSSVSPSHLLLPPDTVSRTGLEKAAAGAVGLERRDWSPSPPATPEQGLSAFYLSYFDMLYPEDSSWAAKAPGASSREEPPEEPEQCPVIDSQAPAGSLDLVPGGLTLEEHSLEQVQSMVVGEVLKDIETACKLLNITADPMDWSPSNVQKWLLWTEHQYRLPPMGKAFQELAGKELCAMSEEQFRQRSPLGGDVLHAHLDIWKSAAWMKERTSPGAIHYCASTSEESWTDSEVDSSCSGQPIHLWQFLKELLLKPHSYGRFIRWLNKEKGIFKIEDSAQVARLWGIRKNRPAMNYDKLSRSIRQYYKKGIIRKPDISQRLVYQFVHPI
In short: as §1

[15] = target: T10, ETV7 (Homo sapiens, UniProt Q9Y603 1-341); conditions: protein: recombinant; tags: N-terminal GST; dsDNA, one strand shown
T10 sequence: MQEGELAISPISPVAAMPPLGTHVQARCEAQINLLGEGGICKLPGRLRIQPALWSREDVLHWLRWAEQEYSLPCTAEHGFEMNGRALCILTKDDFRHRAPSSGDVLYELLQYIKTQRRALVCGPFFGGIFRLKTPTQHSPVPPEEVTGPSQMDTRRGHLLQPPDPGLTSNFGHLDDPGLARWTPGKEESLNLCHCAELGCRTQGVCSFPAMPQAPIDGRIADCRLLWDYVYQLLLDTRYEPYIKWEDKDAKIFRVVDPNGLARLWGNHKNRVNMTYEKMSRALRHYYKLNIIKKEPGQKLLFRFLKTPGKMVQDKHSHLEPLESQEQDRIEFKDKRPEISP
In short: as §1

[16] = target: T11, ELF5 (Homo sapiens, UniProt Q9UKW6-2 1-255); conditions: protein: recombinant; tags: N-terminal GST; dsDNA, one strand shown
T11 sequence: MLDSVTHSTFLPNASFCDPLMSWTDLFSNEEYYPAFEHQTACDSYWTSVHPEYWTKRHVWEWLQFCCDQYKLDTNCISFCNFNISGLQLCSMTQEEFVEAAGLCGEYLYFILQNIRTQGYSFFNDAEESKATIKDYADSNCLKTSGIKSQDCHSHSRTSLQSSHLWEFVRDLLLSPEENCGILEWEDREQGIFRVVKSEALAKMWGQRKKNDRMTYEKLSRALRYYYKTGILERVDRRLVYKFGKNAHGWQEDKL
In short: as §1

[17] = target: T12, ETV3 (Homo sapiens, UniProt P41162-2 1-143); conditions: protein: recombinant; tags: N-terminal GST; dsDNA, one strand shown
T12 sequence: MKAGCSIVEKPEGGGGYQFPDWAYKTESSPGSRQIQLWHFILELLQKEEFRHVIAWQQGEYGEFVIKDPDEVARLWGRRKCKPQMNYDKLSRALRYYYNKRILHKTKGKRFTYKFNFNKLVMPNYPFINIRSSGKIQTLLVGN
In short: as §1

[18] = target: ETV6 (Homo sapiens, UniProt P41212 1-452); conditions: protein: recombinant; tags: N-terminal GST; dsDNA, one strand shown
Chain of ETV6 (P41212 whole entry): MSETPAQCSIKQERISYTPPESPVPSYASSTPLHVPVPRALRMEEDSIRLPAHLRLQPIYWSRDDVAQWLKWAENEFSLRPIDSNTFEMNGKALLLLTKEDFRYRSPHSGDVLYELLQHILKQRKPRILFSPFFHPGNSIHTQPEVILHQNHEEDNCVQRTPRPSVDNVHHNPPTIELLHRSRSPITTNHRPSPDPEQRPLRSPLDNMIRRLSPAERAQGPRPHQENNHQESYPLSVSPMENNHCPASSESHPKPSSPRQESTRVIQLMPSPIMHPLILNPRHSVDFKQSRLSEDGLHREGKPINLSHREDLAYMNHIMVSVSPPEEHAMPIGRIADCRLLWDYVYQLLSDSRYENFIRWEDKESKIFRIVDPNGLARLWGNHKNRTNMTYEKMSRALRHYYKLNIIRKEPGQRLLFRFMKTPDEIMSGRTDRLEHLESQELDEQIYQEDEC
In short: as §1

## TCTCAG
[1]
  binding signal: 1.37 fold enrichment (6-mer frequency, TF over GST control)
[2]
  binding signal: 1.33 fold enrichment (6-mer frequency, TF over GST control)
[3]
  binding signal: 1.4 fold enrichment (6-mer frequency, TF over GST control)
[4]
  binding signal: 1.16 fold enrichment (6-mer frequency, TF over GST control)
[5]
  binding signal: 1.36 fold enrichment (6-mer frequency, TF over GST control)
[6]
  binding signal: 1.34 fold enrichment (6-mer frequency, TF over GST control)
[7]
  binding signal: 1.37 fold enrichment (6-mer frequency, TF over GST control)
[8]
  binding signal: 1.37 fold enrichment (6-mer frequency, TF over GST control)
[9]
  binding signal: 1.46 fold enrichment (6-mer frequency, TF over GST control)
[10]
  binding signal: 1.33 fold enrichment (6-mer frequency, TF over GST control)
[11]
  binding signal: 1.26 fold enrichment (6-mer frequency, TF over GST control)
[12]
  binding signal: 1.26 fold enrichment (6-mer frequency, TF over GST control)
[13]
  binding signal: 1.37 fold enrichment (6-mer frequency, TF over GST control)
[14]
  binding signal: 1.33 fold enrichment (6-mer frequency, TF over GST control)
[15]
  binding signal: 1.26 fold enrichment (6-mer frequency, TF over GST control)
[16]
  binding signal: 1.31 fold enrichment (6-mer frequency, TF over GST control)
[17]
  binding signal: 1.43 fold enrichment (6-mer frequency, TF over GST control)
[18]
  binding signal: 1.34 fold enrichment (6-mer frequency, TF over GST control)
